Active and inactive are the calls of the source. Unless noted, the rule behind the calls is not given here.
How the values were obtained:
[1] = compound effects on lung adenocarcinoma cell viability – A549, calcein-AM fluorescence, 48 h, basal, profiling panel (AID 1162); conditions: higher = more signal; note: test concentration not given here
[2] = compound effects on differentiated 3T3-L1 adipocyte viability – cell-based, 3T3-L1 adipocytes, calcein-AM fluorescence, 48 h, basal, profiling panel (AID 1163); conditions: 3T3-L1 adipocytes viability, higher = more signal; note: test concentration not given here
[3] = compound effects on hepatocellular carcinoma cell viability – HepG2, calcein-AM fluorescence, 48 h, basal, profiling panel (AID 1164); conditions: higher = more signal; note: test concentration not given here
[4] = compound effects on multiple myeloma cell viability – MM1S, calcein-AM fluorescence, 48 h, basal, profiling panel (AID 1165); conditions: higher = more signal; note: test concentration not given here
[5] = calcein-AM signal in unstimulated myeloma cells – cell-based, calcein-AM fluorescence, 48 h, PK04 Diversity Set, profiling panel (AID 1166); conditions: RPMI8226 myeloma viability, higher = more signal;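 note: cells grown under basal conditions without added stimulus; test concentration not given here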
[6] = JC-1 mitochondrial signal, unstimulated HepG2 cells – cell-based, JC-1 fluorescence, 24 h, 100 nL compound, profiling panel (AID 1167); conditions: HepG2 mitochondrial potential, higher = more signal; note: test concentration not given here
[7] = JC-1 mitochondrial signal, unstimulated adipocytes – cell-based, JC-1 fluorescence, 3T3-L1 adipocytes, 24 h, 100 nL compound, profiling panel (AID 1168); conditions: JC-1 mitochondrial fluorescence, higher = more signal, called active from +8 up or from −8 down; note: test concentration not given here
[8] = JC-1 mitochondrial signal, unstimulated myeloma cells – cell-based, JC-1 fluorescence, RPMI8226, 24 h, 100 nL compound, profiling panel (AID 1169); conditions: JC-1 mitochondrial potential fluorescence, higher = more signal; note: test concentration not given here
[9] = JC-1 mitochondrial signal, unstimulated MM1S myeloma – cell-based, JC-1 fluorescence, 24 h, 100 nL compound, profiling panel (AID 1170); conditions: MM1S mitochondrial potential, higher = more signal; note: test concentration not given here
[10] = resazurin metabolic signal in A549 cells – cell-based, resazurin fluorescence, 24 h, PK04 Diversity Set, profiling panel (AID 1171); conditions: A549 viability, higher = more signal, called active from +8 up or from −8 down; note: test concentration not given here
[11] = resazurin metabolic signal in HepG2 cells – cell-based, resazurin fluorescence, 24 h, PK04 Diversity Set, profiling panel (AID 1172); conditions: HepG2 viability, higher = more signal; note: test concentration not given here
[12] = budding yeast growth changes without added modifier – OD600, strain BY4716, 24 h, basal condition, primary screen (AID 1173); conditions: S. cerevisiae BY4716 growth, OD600, 24 h; higher = more signal, called active from +8 up or from −8 down
[13] = viability profiling in MM1S myeloma cells – cell-based, resazurin fluorescence, basal, 24 h, PK04 Diversity Set, profiling panel (AID 1174); conditions: higher = more signal, called active from +8 up or from −8 down; note: test concentration not given here
[14] = target: Dihydroorotate dehydrogenase (quinone), mitochondrial (Plasmodium falciparum (isolate 3D7)) (UniProt Q08210); assay: inhibition of P. falciparum DHODH – biochemical, C-terminal His tag, absorbance 600 nm, primary screen (AID 1175); conditions: PfDHODH enzyme, DCIP absorbance 600 nm; higher = more signal, called active from +8 up or from −8 down;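 note: recombinant parasite enzyme with a five histidine tag at its C terminus; test concentration not given here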
Dihydroorotate dehydrogenase (quinone), mitochondrial (Plasmodium falciparum (isolate 3D7)), sequence (Q08210 whole entry, looked up): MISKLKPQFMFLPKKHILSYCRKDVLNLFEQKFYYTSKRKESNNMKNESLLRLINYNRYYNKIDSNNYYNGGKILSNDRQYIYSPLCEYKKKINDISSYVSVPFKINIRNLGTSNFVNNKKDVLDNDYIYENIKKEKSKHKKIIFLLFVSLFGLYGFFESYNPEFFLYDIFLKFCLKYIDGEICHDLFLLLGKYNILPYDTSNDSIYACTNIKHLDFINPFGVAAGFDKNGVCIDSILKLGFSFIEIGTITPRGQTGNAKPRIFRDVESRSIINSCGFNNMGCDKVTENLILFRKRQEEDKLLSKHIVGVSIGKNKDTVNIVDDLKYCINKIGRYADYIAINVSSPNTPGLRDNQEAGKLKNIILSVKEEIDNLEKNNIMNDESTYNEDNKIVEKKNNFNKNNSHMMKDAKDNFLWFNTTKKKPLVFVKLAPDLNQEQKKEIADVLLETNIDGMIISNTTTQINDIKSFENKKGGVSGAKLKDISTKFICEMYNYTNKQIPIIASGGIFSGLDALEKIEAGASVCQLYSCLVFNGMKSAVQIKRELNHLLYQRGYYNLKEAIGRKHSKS

[15] = inhibition of PAO1 biofilm formation – strain PAO1, LB-PBS medium, absorbance 600 nm, primary screen (AID 1176); note: test concentration not given here; conditions: P. aeruginosa PAO1 growth/biofilm, A600, 12 h; higher = more signal
[16] = growth modulation of vineyard yeast isolate – strain RM11-1a, OD600, basal, 24 h, primary screen (AID 1177);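 note: cultures grown under basal conditions with no added stressor; test concentration not given here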; conditions: S. cerevisiae RM11-1a growth, OD600, 24 h; higher = more signal, called active from +8 up or from −8 down
[17] = growth of efflux-deficient E. coli DRC39 – strain DRC39, OD650, 24 h, E. coli filamentation inducers, primary screen (AID 1178);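 note: growth measured as culture turbidity by optical density at 650 nm; test concentration not given here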; conditions: E. coli DRC39 acrAB, higher = more signal, called active from +8 up or from −8 down
[18] = growth of efflux-deficient E. coli DRC39 – strain DRC39, OD650, 48 h, E. coli filamentation inducers, primary screen (AID 1179);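 note: screen aims at cell division blockers that make cells filament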; conditions: E. coli DRC39 delta-acrAB growth, higher = more signal, called active from +8 up or from −8 down
[19] = viability profiling in RPMI8226 myeloma cells – cell-based, resazurin fluorescence, basal, 24 h, PK04 Diversity Set, profiling panel (AID 1180); conditions: higher = more signal;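 note: RPMI8826 multiple myeloma cell line at 5000 cells per well; test concentration not given here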
[20] = target: E3 ubiquitin-protein ligase XIAP (Homo sapiens) (UniProt P98170); assay: small molecules binding XIAP protein – biophysical, small-molecule microarray, fluorescence 635 nm, primary screen (AID 1181); conditions: higher = more signal;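 note: score merges 667 nm emission and signal to noise over triplicate slides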
E3 ubiquitin-protein ligase XIAP (Homo sapiens), sequence (P98170 whole entry, looked up): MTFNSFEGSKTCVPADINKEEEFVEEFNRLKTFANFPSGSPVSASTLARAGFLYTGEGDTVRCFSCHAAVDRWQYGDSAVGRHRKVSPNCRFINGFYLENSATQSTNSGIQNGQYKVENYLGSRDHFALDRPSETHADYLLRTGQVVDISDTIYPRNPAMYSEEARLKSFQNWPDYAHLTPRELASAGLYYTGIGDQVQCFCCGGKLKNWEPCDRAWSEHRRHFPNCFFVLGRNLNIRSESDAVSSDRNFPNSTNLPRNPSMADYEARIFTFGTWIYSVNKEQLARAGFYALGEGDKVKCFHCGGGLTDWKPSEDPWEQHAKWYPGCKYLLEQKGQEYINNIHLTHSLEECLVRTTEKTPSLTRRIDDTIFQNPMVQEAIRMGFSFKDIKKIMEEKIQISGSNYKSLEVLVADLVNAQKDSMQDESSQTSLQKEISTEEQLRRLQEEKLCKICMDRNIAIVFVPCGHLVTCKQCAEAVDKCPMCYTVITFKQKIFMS

SMILES | z-score [1] | z-score [2] | z-score [3] | z-score [4] | z-score [5] | z-score [6] | z-score [7] | z-score [8] | z-score [9] | z-score [10] | z-score [11] | z-score [12] | z-score [13] | composite z-score [14] | z-score [15] | z-score [16] | z-score [17] | z-score [18] | z-score [19] | composite z-score [20]
CC(C)N1C(=O)[C@@]2(Cc3ccccc31)c1ccccc1C(=O)N(Cc1ccccc1C(F)(F)F)[C@H]2c1ccc(CO)cc1 | -0.262 | 0.523 | 0.133 | -0.895 | -1.27 | -0.77 | 0.109 (inactive) | 0.0301 | 1.03 | 0.752 (inactive) | 0.0887 | 0.407 (inactive) | 0.0922 (inactive) | -18 (active) | 0.146 (inactive) | -0.107 (inactive) | -0.0949 (inactive) | -0.818 (inactive) | 0.566 | 0.0377
COC(=O)[C@@]1(Cc2ccc(F)cc2)[C@H]2c3cc(C(=O)N4CCCC4)n(Cc4ccc(OC(F)(F)F)cc4)c3C[C@H]2CN1C(=O)c1ccccc1 | -1.21 | -0.749 | 0.0322 | -1.04 | -0.55 | -0.269 | -1.35 (inactive) | -0.603 | -0.787 | -0.165 (inactive) | 0.178 | 0.944 (inactive) | -0.799 (inactive) | -0.132 (inactive) | 0.827 (inactive) | 0.157 (inactive) | -0.961 (inactive) | -0.678 (inactive) | -0.453 | 0.0306
CN1C(=O)C2C=CC(C(O)COCc3ccccc3)N(Nc3ccc([N+](=O)[O-])cc3[N+](=O)[O-])C2C1=O (stereo not given) | 1.02 | -0.611 | -0.832 | -1.38 | -0.988 | -0.681 | -0.985 (inactive) | -0.141 | -0.815 | -0.583 (inactive) | -0.473 | -2.33 (inactive) | -0.407 (inactive) | -0.42 (inactive) | 0.558 (inactive) | 0.288 (inactive) | -0.143 (inactive) | -0.445 (inactive) | -0.143 | 0.12
C=C(COC)C(=O)CC[C@@H](OC(=O)c1ccccc1-c1ccccc1C(=O)O)c1ccccc1OCCO | -0.184 | 0.615 | -0.248 | -3.31 | -3.75 | -1.13 | -0.305 (inactive) | -0.88 | -1.84 | 0.393 (inactive) | 0.078 | -1.22 (inactive) | -1.95 (inactive) | -1.57 (inactive) | 2.1 (inactive) | -0.341 (inactive) | 0.0796 (inactive) | -0.129 (inactive) | -1.81 | 0.261
C[C@]1(C(=O)O)c2ccccc2C(=O)N(Cc2cc(C(F)(F)F)cc(C(F)(F)F)c2)[C@H]1c1ccc(CO)cc1 | -0.557 | 0.261 | -0.164 | -0.103 | -0.329 | -0.244 | -0.107 (inactive) | -0.117 | -0.468 | 0.449 (inactive) | 0.341 | 0.0491 (inactive) | 0.385 (inactive) | -0.979 (inactive) | -0.0528 (inactive) | -0.161 (inactive) | -0.124 (inactive) | -0.515 (inactive) | 0.306 | -0.173
COC(=O)C(CC#Cc1ccc2c(c1)[C@]1(C(=O)N2)[C@H](C(N)=O)[C@H]2C(=O)O[C@H](c3ccccc3)[C@H](c3ccccc3)N2[C@@H]1c1ccccc1OCCO)C(=O)OC | -0.782 | -0.436 | -4.23 | -3.4 | -4.62 | -0.82 | 4.3 (inactive) | -1.18 | -2.2 | -2.83 (inactive) | -2.07 | 0.289 (inactive) | -9.27 (active) | 1.53 (inactive) | 2.35 (inactive) | 2.62 (inactive) | 0.0025 (inactive) | 0.957 (inactive) | -7.44 | 0.0289
C=C(C(=O)CC[C@@H](OC(=O)c1ccccc1-c1ccccc1C(=O)O)c1ccc(OCCO)cc1)C(C)C | -0.514 | 0.517 | 0.654 | -3.22 | -2.98 | -0.556 | -1.2 (inactive) | -0.787 | -0.547 | -0.0237 (inactive) | -0.304 | -1.3 (inactive) | 0.089 (inactive) | -1.29 (inactive) | 0.85 (inactive) | -0.718 (inactive) | -0.166 (inactive) | -0.135 (inactive) | 0.488 | -0.101
COC(=O)C(CC#Cc1ccc2c(c1)[C@]1(C(=O)N2)[C@H](c2ccccc2OCCO)N2[C@H](c3ccccc3)[C@H](c3ccccc3)OC(=O)[C@H]2[C@@H]1C(=O)N1CCN(c2ncccn2)CC1)C(=O)OC | -0.071 | -1.46 | 0.496 | -3.23 | -4.35 | -0.735 | 0.181 (inactive) | -1.11 | -1.92 | 0.103 (inactive) | -0.0452 | 2.09 (inactive) | -0.935 (inactive) | -16.6 (active) | 2.29 (inactive) | 3.65 (inactive) | 0.236 (inactive) | -0.11 (inactive) | -4.73 | 0.306
